FMDV inh – High Throughput Screening for Foot and Mouth Disease Virus Antivirals; FMDV antiviral cell-based qHTS; Potency, µM (top dose mostly 57.9 µM), inactives show at the highest dose activity change, negative = inhibition, most hits filed as inhibitors; actives 1.2% (n = 410,000); AID 1159524, 2015; calls by dose curve; tested in HEK293T cells; also: read-out not given here; nearly all actives have a fitted effect of over 45% in size
RE007 growth inh – qHTS Assay for Inhibitors of the HIV-1 protein Vpr; S. pombe RE007 Vpr strain, BacTiter-Glo ATP luminescence, 24 h; Potency, µM (series often up to 92.2 µM), for inactives: at the highest dose activity change, negative = less growth, most hits filed as inhibitors; actives 0.21% (n = 360,000); active = well fitted falling curve with a large enough effect; inconclusive = small, poorly fitted or top-dose-only effect; inactive = no such curve, though single readings can be large or run the other way; also: nearly all actives have a fitted effect of over 50% in size
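Fission yeast strain RE007, carrying one chromosomally integrated HIV-1 vpr copy, was seeded at OD 0.01 in PMG+AL medium with 23 nL pinned compound. After 24 h at 30 °C and 99% humidity, viability was read by BacTiter-Glo luminescence.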
Sm TGR inh – qHTS Assay for the Inhibitors of Schistosoma Mansoni Peroxiredoxins | actives 3% (n = 360,000) | Potency, µM (series often up to 114 µM), without a hit: top-dose activity change, negative = inhibition, most hits filed as inhibitors | AID 485364, 2010 | purified TGR, DTNB reduction, TNB absorbance 405 nm; also: nearly all actives have a fitted effect of over 60% in size
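TGR 20 nM + NADPH 100 uM (dispensed conc.), cpd preinc 15 min RT; start with NADPH (500 uM addition) then DTNB (15 mM addition). Kinetic TNB absorbance, 405 nm filter. Four-parameter Hill fit across titration.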
TbPYK inhibitor – qHTS of Trypanosoma Brucei Inhibitors; pyruvate kinase (Trypanosoma brucei), Q57TT1; TbPYK enzyme, Kinase-Glo Plus ATP luminescence, 45 min; Potency, µM (highest dose often 76.8 µM), for the others: top-dose activity, negative = inhibition, most hits filed as inhibitors; actives 0.12% (n = 410,000); also: nearly all actives have a fitted effect of over 50% in size
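ADP (130 uM final) triggers the TbPYK reaction after compound addition; incubation is 45 min at room temperature. Kinase-Glo Plus is then added and luminescence imaged. Normalized data are fitted to concentration-effect curves.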
* marks the source's active call; other numbers are inactive results; ? = inconclusive; / = not tested or not shown. Most compounds without a hit are left out; they make up all but 3.7% or so of the library. Unless noted, calls follow the shape of the dose curve; as a rule, active = well fitted curve in the direction sought with a large enough effect; inconclusive = small, poorly fitted or top-dose-only effect, or another doubt; inactive = no such curve, though single readings can be large; an effect the other way counts as inactive or inconclusive. % is scaled to controls: 0 for no effect and ±100 for the full control effect; potency is read from the fitted curve at half-maximal effect.

SMILES	FMDV inh	RE007 growth inh	Sm TGR inh	TbPYK inhibitor
Cc1cc(=O)n(CC(=O)NCCC(C)C)c2c1c(C)nn2C	-14.9%	/	6.4%	5.3%
COc1cccc2sc3ccc(C#CC4(O)CCCCC4)cc3c(=O)c12	-5.3%	-0.3%	-29.6%	-2.9%
CCCCNc1sc(S(=O)(=O)CCC)nc1S(=O)(=O)c1ccc(C)cc1	-2.9%	/	-1.2%	-2.0%
Cc1cc2cc(C=C(C#N)C#N)c(Cl)nc2cc1C	?	/	3.16µM*	0.3%
CCOC(=O)c1cc(=O)n2nc(-c3ccccc3F)nc2s1	-15.9%	-8.3%	10µM*	-9.7%
c1cncc(C(c2nnnn2C2CCCCC2)N2CCCCC2)c1 (configuration not stated)	25.4%	-13.0%	4.1%	-0.5%
COC(=O)CSc1nc2c(c(-c3ccco3)c1C#N)CCCC2	-25.2%	0.0%	3.16µM*	?
CCCOc1ccc(N2C(=O)CC(N3CCC(c4nncn4CC)CC3)C2=O)cc1 (configuration not stated)	-22.2%	12.6µM*	?	4.8%
COc1cccc(C2CC(=O)N3CN(C4CCCCC4)CSC3=C2C#N)c1 (configuration not stated)	-13.9%	/	2.51µM*	?
c1nc(NCCN2CCOCC2)c2sc3nc(N4CCOCC4)c4c(c3c2n1)CCC4	1.6%	-15.9%	44.7µM*	0.4%
CN(C1=C(N2CCOCC2)C(=O)c2ccccc2C1=O)c1ccccc1	0.0%	?	25.1µM*	-15.5%
Clc1ccc(-c2ccc(CN3CCCCC3)o2)cc1	32.3%	-1.4%	?	-4.4%
Cc1nn(C)cc1-c1csc(N)n1	11.6%	15.6%	-2.6%	-3.4%
Cn1c(=O)c2c(c3ccccc31)OC(=O)CC2c1cccc(F)c1 (configuration not stated)	-6.2%	/	-4.5%	3.0%
CCOc1cc(-c2cc(-c3ccc(C)o3)nc(N)c2C#N)ccc1O	-21.0%	3.8%	-23.6%	7.3%
O=C(CSc1nc2c([nH]c3ccccc32)c(=O)n1-c1ccccc1)NCc1ccc(F)cc1	-17.2%	/	-1.1%	-4.3%
COc1ccc(-c2cc(C(F)(F)F)nc(SCCC(=O)Nc3ccc(OC)c(OC)c3)n2)cc1	0.0%	/	1.2%	1.3%
CCCCN(CC)CCCNC(=O)CS(=O)(=O)Cc1nc(-c2ccc(C)cc2)oc1C	-24.2%	/	-14.6%	6.3%
O=S(=O)(c1ccc(NC(=S)Nc2ccc(OC(F)F)cc2)cc1)N1CCOCC1	35.1%	-0.1%	44.7µM*	5.4%
O=C(COc1cccnc1[N+](=O)[O-])c1ccc(Cl)s1	17.6%	?	2µM*	-17.2%
Cc1c(Cl)cccc1NC(=O)N1CCN(Cc2cc(=O)n3nc(-c4ccccc4F)sc3n2)CC1	-28.9%	/	-0.2%	-3.3%
CCOC(=O)C1CCN(C(c2cccc(F)c2)c2sc3nc(C)nn3c2O)CC1 (configuration not stated)	-19.6%	1.2%	-7.0%	-5.8%
COc1ccc(CCN2C(=O)CC(Sc3ncccc3C(=O)O)C2=O)cc1OC (configuration not stated)	-10.6%	-9.0%	11.2µM*	-5.9%
COc1ccc(CNC(=S)Nc2ccccc2)cc1	58.9%	4.0%	35.5µM*	-5.4%
COc1cc(C)c(Cl)cc1S(=O)(=O)NCCc1c(C)[nH]c2ccccc12	32.8%	/	1.8%	4.3%
SMILES	FMDV inh	RE007 growth inh	Sm TGR inh	TbPYK inhibitor
Cn1c(N)c(C(=O)COC(=O)c2cc(C(F)(F)F)nc3ccccc23)c(=O)n(Cc2ccccc2)c1=O	-28.6%	-0.5%	35.9%	-2.1%
CCOc1ccc(C(=O)CN2CCN(S(=O)(=O)c3ccc(F)cc3)CC2)cc1	-23.0%	-21.2%	25.1µM*	3.1%
Cc1c(Cl)cccc1NC(=O)CSc1nc(=O)n(Cc2ccncc2)c2c1CCC2	-20.9%	/	0.5%	-21.2%
COc1ccc2[nH]cc(CCNc3ncnc4ccc(-c5c(C)noc5C)cc34)c2c1	-16.9%	/	/	/
Cc1oc(-c2ccc(Cl)cc2)cc1-c1nn2c(-c3ccoc3C)nnc2s1	-14.2%	?	22.4µM*	-5.5%
C=CCOc1ccc(C(=O)/C=C2/C(=O)Nc3ccccc32)cc1	15.9%	-5.6%	2.1%	1.5%
CCOC(=O)C1CCCN(C2CC(=O)N(c3ccc(C)c(C)c3)C2=O)C1 (configuration not stated)	5.2%	28.2µM*	44.7µM*	-6.7%
NN/C(=C\[N+](=O)[O-])Nc1ccc(Cl)cc1	14.0%	-29.4%	2.82µM*	-6.2%
Cn1c(C(=O)OCC(=O)NCc2ccco2)cc2sccc21	/	8.3%	50.1µM*	-23.0%
CC(C)c1c(C(=O)N2CCCCC2c2cccnc2)cnn1-c1nccc(-c2cccs2)n1 (configuration not stated)	-18.0%	/	/	/
COc1cc(C(c2oc(CO)cc(=O)c2O)c2oc(CO)cc(=O)c2O)cc(OC)c1OC	-8.4%	1.1%	-25.6%	-16.2%
CC(C)c1c(C(=O)NCCN2CCOCC2)cnn1-c1nccc(-c2cccs2)n1	-10.0%	/	/	/
CCn1c(C(=O)N2CCCC(C(=O)N3CCN(c4cc(C)ccc4C)CC3)C2)cc2sccc21 (configuration not stated)	?	/	8.2%	-0.4%
c1cncc(-c2nnc(-c3cccnc3)nn2)c1	?	22.4µM*	-2.2%	-19.4%
CC(C)(C)NC(=O)COC(=O)c1ccccc1Oc1ccccc1	-7.8%	3.9%	15.9%	-3.7%
CCc1cc2c(=O)[nH]c(N3CCCC3)nc2s1	50.6%	5.6%	-10.8%	-9.8%
COc1ccc(S(=O)(=O)N2CCN(S(=O)(=O)c3ccc(OC)cc3)CC2)cc1	/	/	-9.4%	/
CC(=O)c1ccc2c(c1)C1C=CCC1C(c1cc3c(cc1Br)OCO3)N2 (configuration not stated)	?	4.2%	-29.9%	-3.5%
O=C(NCc1ccco1)c1ccc(-c2cccc(Cl)c2)o1	71.3%	-10.4%	31.6µM*	21.9%
CCOc1c(Cl)cc(CNc2ccc(S(N)(=O)=O)cc2)cc1OC	?	-1.8%	2.8%	-8.7%
O=C(Nc1ccc2c(c1)CCC2)C1CCN(c2c3c(nc4ncnn24)CCC3)CC1	?	-6.3%	-30.9%	0.1%
CCOC(=O)C1CCCN(C(=O)CCc2nnc(-c3ccc(C(C)=O)s3)o2)C1 (configuration not stated)	18.4%	-11.1%	15.8µM*	4.8%
O=C(CCc1ccc(O)c(O)c1)N/N=C/c1ccc2c(c1)OCO2	22.1%	9.3%	11.2µM*	-17.6%

Screening data as filed in PubChem BioAssay.
